Bioassay records deposited in PubChem BioAssay by National Center for Advancing Translational Sciences (NCATS).
A-T KAP1 phos: potential ataxia-telangiectasia treatment | F2112 A-T fibroblasts, KAP-1 phosphorylation AlphaLISA; neocarzinostatin DNA damage 30 min before lysis | actives 0.19% (n = 320,000) | AID 485349 | Potency, µM (doses to about 57.5 µM), without a hit: top-dose activation, most hits filed as activators; active = well fitted activation curve with a large enough effect; inconclusive = small, poorly fitted or top-dose-only effect; inactive = no such curve, though single readings can be large or run the other way; also: potency is read from the fitted curve at half-maximal effect; % of control where 0% means no effect; nearly all actives have a fitted effect of over 45% in size
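ATM-like activity read as KAP-1 phosphorylation via AlphaLISA donor/acceptor antibody pairs after lysis and 6 hr at 25C. Cells were ATM-null patient fibroblasts (F2112, hTERT), dosed 60 min, then exposed to the DSB inducer NCS for 30 min.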
TRPV1 potentiator: potentiators of human vanilloid receptor 1 (TRPV1); Q8NER1; TRPV1-expressing cells, Fluo-8 calcium influx, capsaicin EC20 potentiation; potentiation, % at 8.33 µM; actives 0.02% (n = 320,000); AID 540277; in the data active = potentiation above about 80%; inconclusive = between about 30% and that limit; also: 0% is about no effect
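Cells expressing TRPV1 were dye-loaded with Fluo-8 and read kinetically: 10 s baseline, 3 min after compound (agonist portion), then 2 min after EC20 capsaicin (allosteric enhancer portion). Calcium-bound dye fluorescence at 480/520 nm.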
TRPML1 agonist: agonists of human TRPML1 channel | Q9GZU1 | TRPML1-expressing cells, Ca2+ dye fluorescence, FDSS | activation, % (test concentration not listed) | actives 0.12% (n = 410,000); in the data active = activation above about 50%; inconclusive = mostly about 30% to 49%; also: 0% is about no effect
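Tetracycline-induced TRPML1-DL cells are seeded and incubated overnight before loading with a no-wash Ca2+ dye and quencher. Agonist activity is taken from the 110 s fluorescence read following compound pin-transfer on an FDSS, before EC80 54-4 challenge.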
TRPML1 blocker: blocks the human TRPML1 channel; actives 0.02% (n = 390,000); activity change, negative = inhibition, % (concentration not given with the values); Q9GZU1; TRPML1-inducible cells, Ca2+ dye fluorescence, FDSS; active compounds read low; inhibition of EC80 agonist-evoked calcium signal; in the data active = activity change below about -50%; inconclusive = between about -30% and that limit;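 also: stimulus is agonist 54-4 at its EC80 concentration; % is scaled to controls: 0 for no effect and ±100 for the full control effect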
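Tet-induced TRPML1-DL cells loaded with Ca8 no-wash calcium dye were read kinetically on FDSS. Compound addition was followed by EC80 agonist 54-4 (4 uM final); inhibition was read over 110 s.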
TRPV1 ag: agonists of human vanilloid receptor 1 (TRPV1); actives 0.19% (n = 320,000); TRPV1-expressing cells, Fluo-8 calcium influx, agonist mode; activation, % at 8.33 µM; in the data active = activation above about 80%; inconclusive = between about 30% and that limit; also: 0% is about no effect
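Cells expressing TRPV1 were dye-loaded with Fluo-8 and read kinetically: 10 s baseline, 3 min after compound (agonist portion), then 2 min after EC20 capsaicin (allosteric enhancer portion). Calcium-bound dye fluorescence at 480/520 nm.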
Numbers without * were called inactive; ? = inconclusive; nt = no result given. Most compounds without a hit are left out; they make up all but 0.41% or so of the library.

SMILES	A-T KAP1 phos	TRPV1 potentiator	TRPML1 agonist	TRPML1 blocker	TRPV1 ag
O=C(Nc1ccc(OC(=O)N2CCCCC2)cc1)N1CCOCC1	0%	0	0	27	-2
CC1(C)CSC(=NCc2ccccc2)N1	1%	-26	91*	8	?
Cc1nccn1-c1c([N+](=O)[O-])c(=O)n(C)c2ccccc12	3.2µM*	-18	0	-5	1
CC1(C)CC(N(CCc2ccccc2)Cc2ccccc2)CCO1 (centres undefined)	25µM*	1	2	17	-1
CN1CCN(c2ccc([N+](=O)[O-])c3no[n+]([O-])c23)CC1	16µM*	-8	2	-8	4
O=[N+]([O-])c1cc(C(F)(F)F)c(Cl)c([N+](=O)[O-])c1Nc1ncc(C(F)(F)F)cc1Cl	nt	nt	29	nt	nt
Cc1cccc(N2C(=O)NC(=O)/C(=C\C=C\c3ccco3)C2=O)c1	4µM*	-24	8	30	14
CCCNC(=O)c1c(N)n(Cc2ccco2)c2nc3ccccc3nc12	24%	16	0	11	4
ClC1=C(Cl)C2(Cl)C3C(Cl)C=CC3C1(Cl)C2(Cl)Cl (centres undefined)	40µM*	3	-1	2	1
ClCCN(CCCl)c1ccc(C=Nc2ccncc2)cc1	nt	nt	4	nt	nt
CC(=O)Nc1ccc(OC(=O)N2CCN(/[N+]([O-])=N/Oc3ccc([N+](=O)[O-])cc3[N+](=O)[O-])CC2)cc1	nt	nt	4	-3	nt
Nc1c(C(=O)NCC2CCCO2)c2nc3ccccc3nc2n1Cc1ccco1 (centres undefined)	20µM*	-10	8	-5	0
COC(=O)C1CN(C#N)N(c2ccc(Cl)cc2)C12c1ccccc1-c1ccccc12 (centres undefined)	13µM*	-1	-1	7	5
C[C@@H]1O[C@@H](O[C@@H]2C=C3CC[C@@H]4[C@@H](CC[C@]5(C)[C@H](c6ccc(=O)oc6)CC[C@@]45O)[C@@]3(C)CC2)[C@H](O)[C@H](O)[C@H]1O	nt	nt	0	nt	nt
O=C1NC(=O)C2C1C1(Cl)C(Cl)=C(Cl)C2(Cl)C1(Cl)Cl (centres undefined)	nt	nt	2	-3	nt
CN1/C(=C\C=Nc2ccccc2)C(C)(C)c2ccccc21	-2%	-6	2	-3	4
O=C(Oc1c(Cl)cc(Cl)c2ccccc12)N1CCCCC1	4%	-4	68*	-13	26
ClCCN(CCCl)c1ccc(C=Nc2ccc(/C=C/c3ccncc3)cc2)cc1	nt	nt	3	nt	nt
Cc1nc2ccccc2c(=O)n1-c1ccccc1[N+](=O)[O-]	-1%	-6	1	8	2
CCN1/C(=C/C=C/C2=[N+](CC)c3ccccc3C2(C)C)C(C)(C)c2ccccc21	nt	nt	76*	-15	nt
CC(C)c1ccc(-n2c(O)c(C=NC(CCS(C)=O)C(=O)O)c(=O)[nH]c2=S)cc1 (centres undefined)	7.9µM*	-14	nt	nt	2
CC1OC(O[C@H]2C[C@@H](O)[C@]3(CO)[C@H]4[C@H](O)C[C@]5(C)[C@@H](C6=CC(=O)OC6)CC[C@]5(O)[C@@H]4CC[C@]3(O)C2)C(O)C(O)C1O (some centres undefined)	nt	nt	-1	nt	nt
O=[N+]([O-])c1ccc(N(CCO)CCO)c2c1no[n+]2[O-]	nt	nt	2	-2	nt
CN1/C(=C\C=C2C(=O)NC(=O)NC2=O)C(C)(C)c2ccccc21	-4%	-20	81*	-10	?
CN1CCN(c2ccc(N)cc2Cl)CC1	2%	85*	0	-15	-14
C=C(C=O)C[C@@H]1C[C@H](O)C2OC3C[C@]4(C)OC5/C=C\CC6OC7C(CC=CCC6OC5CCCC4OC3CC2O1)OC1CC2OC3CC(=O)OC3C[C@@H](C)C[C@@]2(C)OC1C[C@@H]7C (some centres undefined)	25µM*	?	0	-15	-5
ClCCN(CCCl)/C(=C\c1ccccc1)c1ccnc2ccccc12	nt	nt	23	nt	nt
